Assay [1] is described as follows: optical density shifts of acrAB sulA E. coli – strain DRC41, OD650, 48 h, E. coli filamentation inducer project, primary screen (AID 1152).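 Also: E. coli MC1000 strain DRC41 lacking acrAB efflux pump and sulA.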 The note with it: higher = more signal, called active from +8 up or from −8 down.
Assay [2] is described as follows: probe aLefty1 binding on compound microarray – biochemical, small-molecule microarray, 635/667 nm fluorescence, primary screen (AID 1153).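 Also: score merges spot fluorescence with signal-to-noise ratio from the scanned slide images.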 The note with it: higher = more signal.
Assay [3] can be described thus: plasmodial surface anion channel blockers, osmotic lysis – cell-based, P. falciparum Indochina, OD700, 1 h, primary screen (AID 1154). The note with it: P. falciparum Indochina infected RBC osmotic lysis, higher = more signal, called active from +8 up or from −8 down.
Assay [4] in a line: plasmodial surface anion channel blockers, osmotic lysis – cell-based, P. falciparum Indochina, OD700, 2 h, primary screen (AID 1155).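 Also: lysis reports solute entry through the parasite surface anion channel PSAC.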 The note with it: P. falciparum Indochina infected erythrocytes, higher = more signal, called active from +8 up or from −8 down.
Assay [5] is described as follows: changes in parasitized red cell lysis, either direction – P. falciparum Indochina, OD700, 3 h, PSAC antagonist project, primary screen (AID 1156). Particulars: P. falciparum-infected erythrocytes, osmotic lysis, higher = more signal, called active from +8 up or from −8 down.
Assay [6] in a line: plasmodial surface anion channel blockers, osmotic lysis – cell-based, P. falciparum Indochina, OD700, 18 h, primary screen (AID 1157). The note with it: P. falciparum Indochina infected erythrocytes, osmotic lysis OD700, 18 h; higher = more signal, called active from +8 up or from −8 down.
Assay [7] can be described thus: S6 kinase pathway phospho-S6 level changes – cell-based, A549, cytoblot, luminescence, serum-stimulated, primary screen (AID 1158).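 Also: serum-stimulated A549 lung adenocarcinoma cells; signal is phosphorylated S6 detected by cytoblot immunostaining with HRP secondary.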 Particulars: 5 h, higher = more signal.
Assay [8] concerns the target NADPH oxidase 2 (Homo sapiens) (UniProt P04839). Nature of the assay: compounds shifting NOX2 Amplex Red fluorescence – cell-based, HEK293-NOX2, PMA-stimulated, NOX inhibitor project, primary screen (AID 1159). Also: test concentration not given here. The note with it: 45 min, higher = more signal, called active from +8 up or from −8 down.
The target in assay [9] is NADPH oxidase 4 (Homo sapiens) (UniProt Q9NPH5). Nature of the assay: compounds shifting NOX4 Amplex Red fluorescence – cell-based, HEK293-NOX4, tetracycline-induced, NOX inhibitor project, primary screen (AID 1160). The note with it: HEK293-NOX4, Amplex Red H2O2 fluorescence, 45 min; higher = more signal, called active from +8 up or from −8 down.
The target of assay [10] is NADPH oxidase 5 (Homo sapiens) (UniProt Q96PH1). Nature of the assay: compounds shifting NOX5 Amplex Red fluorescence – cell-based, HEK293-NOX5, NOX inhibitor project, primary screen (AID 1161). Particulars: HEK293-NOX5, ionomycin, 45 min, higher = more signal.
A short description of assay [11]: compound effects on lung adenocarcinoma cell viability – A549, calcein-AM fluorescence, 48 h, basal, profiling panel (AID 1162). Also: test concentration not given here. The note with it: higher = more signal.
Assay [12] is described as follows: compound effects on differentiated 3T3-L1 adipocyte viability – cell-based, 3T3-L1 adipocytes, calcein-AM fluorescence, 48 h, basal, profiling panel (AID 1163). Also: test concentration not given here. The note with it: 3T3-L1 adipocytes viability, higher = more signal.
Assay [13] in a line: compound effects on hepatocellular carcinoma cell viability – HepG2, calcein-AM fluorescence, 48 h, basal, profiling panel (AID 1164). Also: test concentration not given here. The note with it: higher = more signal.
The nature of assay [14]: compound effects on multiple myeloma cell viability – MM1S, calcein-AM fluorescence, 48 h, basal, profiling panel (AID 1165).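 Also: viability of MM1S multiple myeloma cells under basal unstimulated conditions; test concentration not given here.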 Particulars: higher = more signal.
Assay [15] is described as follows: calcein-AM signal in unstimulated myeloma cells – cell-based, calcein-AM fluorescence, 48 h, PK04 Diversity Set, profiling panel (AID 1166).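 Also: cells grown under basal conditions without added stimulus; test concentration not given here.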 The note with it: RPMI8226 myeloma viability, higher = more signal.
Assay [16] in a line: JC-1 mitochondrial signal, unstimulated HepG2 cells – cell-based, JC-1 fluorescence, 24 h, 100 nL compound, profiling panel (AID 1167). Also: test concentration not given here. Particulars: HepG2 mitochondrial potential, higher = more signal.
Assay [17] is described as follows: JC-1 mitochondrial signal, unstimulated adipocytes – cell-based, JC-1 fluorescence, 3T3-L1 adipocytes, 24 h, 100 nL compound, profiling panel (AID 1168). Also: test concentration not given here. Particulars: JC-1 mitochondrial fluorescence, higher = more signal, called active from +8 up or from −8 down.
A short description of assay [18]: JC-1 mitochondrial signal, unstimulated myeloma cells – cell-based, JC-1 fluorescence, RPMI8226, 24 h, 100 nL compound, profiling panel (AID 1169). Also: test concentration not given here. Particulars: JC-1 mitochondrial potential fluorescence, higher = more signal.
A short description of assay [19]: JC-1 mitochondrial signal, unstimulated MM1S myeloma – cell-based, JC-1 fluorescence, 24 h, 100 nL compound, profiling panel (AID 1170). Also: test concentration not given here. The note with it: MM1S mitochondrial potential, higher = more signal.
A short description of assay [20]: resazurin metabolic signal in A549 cells – cell-based, resazurin fluorescence, 24 h, PK04 Diversity Set, profiling panel (AID 1171). Also: test concentration not given here. The note with it: A549 viability, higher = more signal, called active from +8 up or from −8 down.

Active and inactive are the calls of the source.

Sequence of NADPH oxidase 2 (Homo sapiens) (P04839 whole entry, looked up): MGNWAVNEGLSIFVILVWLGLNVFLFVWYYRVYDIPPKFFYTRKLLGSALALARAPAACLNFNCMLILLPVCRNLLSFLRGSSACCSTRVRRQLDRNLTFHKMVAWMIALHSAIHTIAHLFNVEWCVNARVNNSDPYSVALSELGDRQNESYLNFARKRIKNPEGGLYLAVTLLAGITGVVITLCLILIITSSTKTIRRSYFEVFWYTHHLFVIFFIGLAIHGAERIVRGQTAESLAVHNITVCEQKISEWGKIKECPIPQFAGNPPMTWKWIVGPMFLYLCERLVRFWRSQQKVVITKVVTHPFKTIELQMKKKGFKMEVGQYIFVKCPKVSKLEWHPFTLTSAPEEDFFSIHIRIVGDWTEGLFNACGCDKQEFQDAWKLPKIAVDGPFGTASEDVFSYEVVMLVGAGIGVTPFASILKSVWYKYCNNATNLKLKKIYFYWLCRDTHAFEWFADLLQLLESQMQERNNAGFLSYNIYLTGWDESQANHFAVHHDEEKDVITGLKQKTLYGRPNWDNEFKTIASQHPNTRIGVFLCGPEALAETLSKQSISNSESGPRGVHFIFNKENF
Sequence of NADPH oxidase 4 (Homo sapiens) (Q9NPH5 whole entry, looked up): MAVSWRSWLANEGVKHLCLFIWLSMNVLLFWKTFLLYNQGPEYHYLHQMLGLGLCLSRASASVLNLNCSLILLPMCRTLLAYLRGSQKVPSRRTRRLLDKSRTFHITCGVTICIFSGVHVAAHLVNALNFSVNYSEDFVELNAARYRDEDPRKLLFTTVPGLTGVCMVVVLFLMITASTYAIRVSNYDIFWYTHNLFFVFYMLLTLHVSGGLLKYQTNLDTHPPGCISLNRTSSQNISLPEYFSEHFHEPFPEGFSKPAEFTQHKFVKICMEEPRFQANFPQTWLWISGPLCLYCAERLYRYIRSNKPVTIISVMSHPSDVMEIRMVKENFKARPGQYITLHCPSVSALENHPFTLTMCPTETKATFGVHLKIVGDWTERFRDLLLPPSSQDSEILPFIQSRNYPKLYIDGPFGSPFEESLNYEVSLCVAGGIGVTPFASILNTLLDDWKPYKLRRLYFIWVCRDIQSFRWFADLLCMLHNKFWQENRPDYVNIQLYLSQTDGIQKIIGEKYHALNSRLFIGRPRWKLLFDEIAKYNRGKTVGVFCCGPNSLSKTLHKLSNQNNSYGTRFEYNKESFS
Sequence of NADPH oxidase 5 (Homo sapiens) (Q96PH1 whole entry, looked up): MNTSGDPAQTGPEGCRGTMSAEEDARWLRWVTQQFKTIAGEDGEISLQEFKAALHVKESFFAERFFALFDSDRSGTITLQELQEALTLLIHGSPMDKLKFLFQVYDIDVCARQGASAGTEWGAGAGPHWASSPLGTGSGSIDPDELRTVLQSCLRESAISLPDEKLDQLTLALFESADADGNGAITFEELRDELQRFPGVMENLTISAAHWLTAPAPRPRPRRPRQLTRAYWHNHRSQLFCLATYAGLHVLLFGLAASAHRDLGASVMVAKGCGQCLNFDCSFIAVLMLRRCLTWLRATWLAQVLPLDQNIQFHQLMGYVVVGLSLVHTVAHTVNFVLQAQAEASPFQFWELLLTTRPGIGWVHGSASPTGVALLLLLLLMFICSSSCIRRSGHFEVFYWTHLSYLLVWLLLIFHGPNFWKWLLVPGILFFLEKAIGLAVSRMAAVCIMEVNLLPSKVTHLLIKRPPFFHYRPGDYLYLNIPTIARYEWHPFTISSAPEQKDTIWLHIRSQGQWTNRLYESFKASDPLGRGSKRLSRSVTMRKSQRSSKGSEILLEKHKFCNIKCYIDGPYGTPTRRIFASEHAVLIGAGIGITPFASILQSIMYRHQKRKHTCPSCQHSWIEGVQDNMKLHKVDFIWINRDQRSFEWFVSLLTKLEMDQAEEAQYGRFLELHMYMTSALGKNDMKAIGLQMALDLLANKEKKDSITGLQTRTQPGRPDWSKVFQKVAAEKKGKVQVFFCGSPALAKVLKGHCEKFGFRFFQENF

As to `CN1C(=O)C2C=CC(C(O)C3CCCCC3)N(N3CCCCC3)C2C1=O` (stereo not given), the z-score was -0.898 (inactive) in assay [1]; 0.0569 (inactive) in assay [3]; 0.257 (inactive) in assay [4]; 0.42 (inactive) in [5]; 1.27 (inactive) in assay [6]; -0.659 in [7]. The z-score in [8] is -0.407 (inactive); in assay [9], 0.674 (inactive); in [10] it was -0.23; in assay [11], -1.21; in assay [12] it was -0.52; in [13], -0.517. Moreover, the z-score is -0.163 in assay [14]; 0.084 in assay [15]; -0.968 in assay [16]; -0.347 (inactive) in assay [17]; -0.763 in assay [18]; -0.228 in assay [19]. Moreover, the z-score in [20] is -0.167 (inactive). In assay [2], this compound showed a composite z-score of 0.493.
Regarding `CN1C(=O)C2C=CC(C(O)Cc3ccccc3)N(N(c3ccccc3)c3ccccc3)C2C1=O` (stereo not given), the z-score was -1.29 (inactive) in assay [1]; 1.15 (inactive) in assay [3]; 1.09 (inactive) in assay [4]; 0.449 (inactive) in assay [5]; 0.679 (inactive) in [6]; -1.07 in assay [7]. Moreover, the z-score in [8] is -0.0622 (inactive); in assay [9], -0.198 (inactive); in assay [10], 0.158; in assay [11], 1.02; in assay [12], -1.5; in assay [13], 1.35. For the same compound, the z-score in [14] is -0.64; in assay [15], 0.0338; in assay [16] it was 1.37; in assay [17], -0.833 (inactive); in assay [18] it was 0.257; in assay [19], -0.871. In addition, in assay [20], the z-score was -0.69 (inactive). Also, in [2], the composite z-score is 0.137.
As to `C=C(COC)/C(=C/C[C@@H](OC(=O)c1ccncc1)c1ccc(OCCO)cc1)c1cnc2ccccc2c1`, the z-score in assay [1] is 0.634 (inactive); in assay [3] it was 23.1 (active); in assay [4] it was 5.56 (inactive); in assay [5], 1.59 (inactive); in assay [6], 1.19 (inactive); in assay [7], -0.0567. The z-score in [8] is -1.17 (inactive); in [9], -0.596 (inactive); in assay [10] it was -1.84; in [11], 0.101; in assay [12], 1.48; in assay [13], -0.0465. The z-score in [14] was -0.289; in assay [15], -0.594; in assay [16], 1.86; in assay [17] it was -0.892 (inactive); in assay [18], 0.674; in assay [19], 0.464. In addition, in assay [20], the z-score is 0.549 (inactive). Besides, the composite z-score in [2] was 0.497.
For the compound `COc1ccccc1CN1C(=O)c2ccccc2[C@](Cc2ccccc2I)(C(=O)NC(C)C)[C@@H]1c1ccc(CO)cc1`, the z-score in assay [1] is 0.646 (inactive); in assay [3], 4.1 (inactive); in [4], 0.644 (inactive); in assay [5], 0.632 (inactive); in assay [6] it was 0.621 (inactive); in [7], 0.0569. Besides, the z-score is -2.12 (inactive) in [8]; 0.143 (inactive) in assay [9]; -2.1 in [10]; 0.312 in assay [11]; 0.771 in assay [12]; -0.185 in assay [13]. Also, the z-score is -1.38 in assay [14]; -2.99 in assay [15]; 1.63 in assay [16]; -0.0467 (inactive) in assay [17]; -0.507 in assay [18]; -1.82 in assay [19]. Moreover, in assay [20], the z-score is -0.306 (inactive). In [2], this compound showed a composite z-score of 0.0494.

Source of the values: PubChem BioAssay.
